Assay outcomes deposited in PubChem by Paczesny and Yang Labs, IUPUI and University of Michigan.
This is one part of a sample in which hits are shown more often than they occur.
ST2 IL33 inh – IL1RL1 inhibition. Q01638. AID 1259354. AlphaLISA ST2-Fc/biotin-IL-33 interaction, 1 h. 2.3% of 78,000 active. inhibition, % for hits at 17 µM; in the data active = inhibition above about 30%
Target sequence (Q01638 whole entry, looked up): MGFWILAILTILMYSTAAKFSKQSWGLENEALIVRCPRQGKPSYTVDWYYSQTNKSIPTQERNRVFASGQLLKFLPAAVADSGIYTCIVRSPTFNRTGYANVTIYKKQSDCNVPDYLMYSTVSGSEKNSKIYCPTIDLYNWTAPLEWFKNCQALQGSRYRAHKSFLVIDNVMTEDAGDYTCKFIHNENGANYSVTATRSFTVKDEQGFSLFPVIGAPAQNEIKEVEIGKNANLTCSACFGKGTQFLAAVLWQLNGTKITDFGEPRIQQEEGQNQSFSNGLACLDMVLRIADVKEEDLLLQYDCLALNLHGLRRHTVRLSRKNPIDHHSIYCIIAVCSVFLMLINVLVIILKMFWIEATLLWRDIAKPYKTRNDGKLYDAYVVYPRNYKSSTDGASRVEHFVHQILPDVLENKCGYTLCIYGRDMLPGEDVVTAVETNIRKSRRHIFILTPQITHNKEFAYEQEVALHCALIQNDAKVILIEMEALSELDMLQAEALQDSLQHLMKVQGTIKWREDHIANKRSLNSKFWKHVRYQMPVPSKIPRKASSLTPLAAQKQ
Large screens that a line does not name were inactive.

Cc1ccccc1Oc1ccc(N2C(=O)C3C4C=CC(C4)C3(C)C2=O)cc1 (centres undefined)	none
N#Cc1ccc(/C=C2\NC(=O)N(Cc3ccc(Cl)cc3)C2=O)cc1	ST2 IL33 inh 30%
COc1ccc(CCC(=O)NCc2ccncc2)cc1	none
CC1(C)CC(=O)C2=C(C1)Nc1nc(SCc3ccccc3)nn1C2c1ccc(O)cc1 (centres undefined)	none
CCOc1ccc(C2C3=C(CCCC3=O)NC3=C2C(=O)c2ccccc23)cc1 (centres undefined)	ST2 IL33 inh 36%
CCOc1cc2c(cc1OCC)C1C(C(=O)Nc3cccc(C)n3)c3ccccc3C(=O)N1CC2 (centres undefined)	none
Cc1ccc(S(=O)(=O)N2CCN(c3ccccc3)CC2)cc1	none
Cc1c(Cl)c([N+](=O)[O-])cc([N+](=O)[O-])c1N1CCCC1	ST2 IL33 inh 40%
Cc1cccc(NC(=O)/C(C#N)=C/c2cc(C)n(-c3ccc(F)cc3)c2C)c1	none
CC(C)C(Cn1ccnc1)NC(=O)c1ccccc1N1CCOCC1 (centres undefined)	none
Oc1ccccc1C(O)(c1ccccc1)c1ccccc1	none
CNc1nc(-c2cc(NC3CCNCC3)nc3[nH]ccc23)nc2c1CCC2	ST2 IL33 inh 37%
CCC12CN3CC(CC)(CN(C1)C31C(=O)Nc3ccccc31)C2=O (centres undefined)	none
Cc1cccc(NS(=O)(=O)c2ccc3[nH]c(=O)[nH]c3c2)c1	none
O=C1c2ccccc2C(=O)N1CN(CN1C(=O)c2ccccc2C1=O)C1CC1	none
O=C(O)c1cc2c3c(c1)C1C=CCC1C(c1ccc(F)cc1)N3CC1CC=CC21 (centres undefined)	none
COc1ccc(S(=O)(=O)N2c3cc(C)ccc3C(C)=CC2(C)C)cc1	none
CC1=NN(c2ccc(F)cc2)C(=O)/C1=C/c1ccc(N(C)C)c([N+](=O)[O-])c1	none
CCC(SC1=Nc2ccccc2C2=NC(c3ccccc3)C(=O)N12)C(=O)NCc1ccco1 (centres undefined)	none
O=C(C[C@@H]1CCNC[C@@H]1Cc1cc(COc2ccccc2)on1)N1CCN(c2ccccc2)CC1	ST2 IL33 inh 42%
Cc1ccc(CN2CCCN(S(=O)(=O)c3ccc(Br)s3)CC2)cc1	ST2 IL33 inh 35%
CCCn1nccc1C(=O)N1CCN2CCN(C)CC2C1 (centres undefined)	none
COc1cccc(-c2nnnn2[C@H]2CO[C@H]3[C@@H]2OC[C@@H]3NC(=O)c2ccc(C(F)(F)F)cc2)c1	none
O=C1CC(N2CCOCC2)C(=O)N1c1cccc(Cl)c1 (centres undefined)	none
CN(C)c1ccc(/C=C2/C(=O)c3ccc(C(=O)O)cc3C2=O)cc1	none
O=C1CCc2cc(S(=O)(=O)N3CCCCCC3)ccc2N1	none
CC1CC(C)CN(C(=O)CSC2=Nc3ccccc3C3=NC(C)C(=O)N23)C1 (centres undefined)	none
COc1ccc(C2CC(=O)C3=C(C2)Nc2ccccc2NC3c2ccc(C)s2)cc1 (centres undefined)	ST2 IL33 inh 30%
CC(C)(NC(=O)c1cccs1)C(=O)NCCSc1cn[nH]n1	none
COc1cc(OC)c(NC(=O)c2ccc(-c3ccccc3)cc2)cc1Cl	none
Cc1ccc(N=Cc2nc(-c3ccccc3F)oc2O)c([N+](=O)[O-])c1	ST2 IL33 inh 34%
CCCc1cc(NCc2ccco2)n2c(nc3ccccc32)c1C#N	none
CC1CCC(NC(=O)C2(C)CCC(=O)N2Cc2cccs2)CC1 (centres undefined)	none
Cc1cc(Cc2ccc(NC(=O)c3cccs3)c(C)c2)ccc1NC(=O)c1cccs1	none
CSCCOC(=O)C1=C(C)NC(=O)NC1c1cccc(O)c1 (centres undefined)	none
Cc1cccc(C)c1OCC(=O)Nc1ccc(-c2nnc(-c3ccco3)o2)cc1	none
O=c1[nH]nc(C2CCCN(S(=O)(=O)N3CCCC3)C2)n1-c1ccccc1 (centres undefined)	none
COc1ccc(CCNC(=O)c2ccc3oc(-c4cccc(F)c4)nc3c2)cc1	none
O=C1CSC(c2cccc(Cl)c2Cl)N1c1ccccn1 (centres undefined)	none
COc1ccc2nc3oc(C(=O)NCc4cccs4)cc3cc2c1	ST2 IL33 inh 35%
Nc1ccc2oc(-c3cc(F)c(F)cc3Cl)nc2c1	none
COc1ccc(-c2cc(C(=O)Nc3sc4c(c3C#N)CCC4)no2)cc1	none
Nc1nc2n(n1)C(c1ccc(OCc3ccccc3)cc1)CC(c1ccc(F)cc1)N2 (centres undefined)	none
O=C(CN1C(=O)/C(=C/c2ccccc2F)Sc2ccccc21)N1CCCC1	ST2 IL33 inh 33%
O=[N+]([O-])C([N+](=O)[O-])=S(c1ccccc1)c1ccccc1	none
CCn1nc(CO)c2c1CCN(Cc1cc3n(n1)CCCNC3)C2	none
CC(=O)c1cccc(NS(=O)(=O)c2ccc(Cl)cc2)c1	none
Cc1cccc2[nH]c(-c3ccc(NC(=O)c4ccc(N)cc4)cc3)nc12	none
Cc1cc(C)c(/C=C/C(=O)c2cccs2)c(C)c1	ST2 IL33 inh 44%
Oc1c(C=Nc2ccc(F)cc2)[nH]c2ccc(Br)c(Cl)c12	ST2 IL33 inh 30%
Cc1cc2c3c(C)n(C)c(C)c3c(C)nn2c1	ST2 IL33 inh 54%
COCC(=O)N1Cc2c(ncn2Cc2ccc(OC)cc2)C[C@H]1C(=O)OC	ST2 IL33 inh 68.0%
Cc1ccccc1CCN1CCCC(CN(C)C(=O)c2cc(C3CC3)[nH]n2)C1 (centres undefined)	none
Fc1ccccc1OCCCn1ccnc1	none
COc1cc(C(C[N+](=O)[O-])c2c(C)[nH]c3ccccc23)ccc1O (centres undefined)	none
Cc1cccn2c(CC(=O)N3CCCC3Cn3cccn3)cnc12 (centres undefined)	none
CC(C)CN(CC(C)C)C(=O)CN(C)S(=O)(=O)c1ccc2c(c1)CCC(=O)N2	none
O=C1N=C(N2CCCC2)S/C1=C/c1cccc(O)c1	none
Cc1ccc(C(=O)Nc2cc(Cl)ccc2C)cc1	none
CCC(=O)N[C@@H]1c2ccccc2C2(CCN(C(=O)c3sccc3C)CC2)[C@H]1OCc1cccnc1	none
Nc1ccccc1C(c1ccc(O)cc1)c1ccc(O)cc1	none
Cc1c(N=Cc2ccc(Cl)o2)c(=O)n(-c2ccccc2)n1C	none
COc1cccc(NC(=O)/C(C#N)=C\c2cn(Cc3ccc(C)cc3)c3ccccc23)c1	ST2 IL33 inh 30%
O=C(NCC1CCCO1)c1ccccc1Sc1ccc([N+](=O)[O-])cc1 (centres undefined)	none
O=C(CS(=O)(=O)c1cn(Cc2ccc(F)cc2)c2ccccc12)N1CCCCCC1	none
CCN1/C(=C2\C(=O)N(c3ccc(Cl)cc3)N=C2C)C=Cc2ccccc21	none
Cc1cn(-c2ccccc2)[nH]c1=O	none
O=C(c1ccccc1)N1CCN(C(=O)N(c2ccccc2)c2ccccc2)CC1	none
COc1cccc(C2C3=C(CC(C)(C)CC3=O)Nc3nc(SCc4ccccc4)nn32)c1 (centres undefined)	none
c1cncc(CN2CCC(N3CCCCCC3)CC2)c1	none
O=C(c1ccccc1)N1CCN=C1SCc1cccc(Cl)c1	none
O=C(Nc1ccccc1F)c1cc2c(=O)n3ccccc3nc2s1	none
Cc1ccc([C@]2(O)NC([S-])=C(C#N)[C@H](c3ccc(F)cc3)[C@H]2[n+]2ccccc2)cc1	none
COc1ccc2oc(=O)c(NC(=O)/C=C/c3ccccc3)cc2c1	none
O=C1CCc2cc(S(=O)(=O)N3CCCC3)ccc2N1	none
O=[N+]([O-])c1ccc(-n2ccc3ccccc32)cc1	ST2 IL33 inh 32%
O=C(Nc1ccccn1)c1ccc2c(c1)C(=O)N(c1cccc([N+](=O)[O-])c1)C2=O	ST2 IL33 inh 30%
CCOC(=O)C1=C(C)NC2=C(C(=O)c3ccccc32)C1c1ccc(C)cc1 (centres undefined)	none
Cc1ccc(NC(=O)c2cccc(S(=O)(=O)N3CCCCC3)c2)cc1	none
O=C1CC(c2cccs2)CC2=C1C(c1cccc([N+](=O)[O-])c1)Nc1ccccc1N2 (centres undefined)	none
CN(C)CC1(O)CCCN(C(=O)c2ccc(-n3cnnn3)cc2)CC1 (centres undefined)	none
COc1cc(NC(=O)/C=C/c2ccc(Cl)cc2)ccc1NC(=O)c1ccco1	none
O=C1c2cc3ccccc3cc2C(=O)N1c1cccc(Br)c1	none
